“And” between values parts separate entries of the source, which are not always exact repeats. Identical values can stand only once. Results with a measured potency or affinity are listed apart.
Tests used:
Klebsiella pneumoniae = conditions: Concentration 32 ug.mL-1, ASSAY_TEST Inhibition of Bacterial Growth, detection method Absorption (OD600), MEDIA CAMHB, plate type 384well, NBS, CORNING #3640, time 18 hr
Cryptococcus neoformans = conditions: Concentration 32 ug.mL-1, ASSAY_TEST Inhibition of Fungal Growth, detection method Resazurin, Absorption (OD600-OD570), plate type 384well, NBS, CORNING #3640
Candida albicans = conditions: 32 ug/mL

For `Cc1ccc(C(=O)NC(Cc2ccc(F)cc2)C(=O)O)cc1` (centres undefined), the Inhibition (Klebsiella pneumoniae; 32 ug/mL) was -11.12% and 7.59% and the Inhibition (Cryptococcus neoformans; 32 ug/mL) was -14.35% and -11.02%.
With `CCCNC(=O)C(Cc1ccccc1)NC(=O)Cc1ccccc1` (centres undefined) the Inhibition (Klebsiella pneumoniae) was 14.33%, the Inhibition (Candida albicans) was 5.66% and the Inhibition (Cryptococcus neoformans) was -5.77%.
`[C-]#[N+]c1ccc(C(=O)NC(Cc2ccccc2F)C(=O)NCCC)cc1` (centres undefined) was tested, and the Inhibition (Klebsiella pneumoniae) was 8.88%, the Inhibition (Candida albicans) was 1.53% and the Inhibition (Cryptococcus neoformans) was -7.85%.
For `[C-]#[N+]c1ccc(C(=O)NC(Cc2ccc(C(F)(F)F)cc2)C(=O)NCCC)cc1` (centres undefined), the Inhibition (Klebsiella pneumoniae) was 13.54%, the Inhibition (Candida albicans) was 5.79% and the Inhibition (Cryptococcus neoformans) was -3.04%.
In the case of `CCCNC(=O)C(Cc1ccccc1)NC(=O)c1ccc(F)cc1` (centres undefined), the Inhibition (Klebsiella pneumoniae) is reported as 15.24%, the Inhibition (Candida albicans) is reported as 2.91% and the Inhibition (Cryptococcus neoformans) is reported as -7.35%.
`CC(C)C[C@H](NC(=O)c1cccnc1)C(N)=O` was tested, and the Inhibition (Klebsiella pneumoniae; 32 ug/mL) was 3.3% and -1.43% and the Inhibition (Cryptococcus neoformans; 32 ug/mL) was -4.01% and -5.8%.
For `NC(Cc1ccc(F)c(F)c1)C(=O)O.O=C(O)C(F)(F)F` (centres undefined), the Inhibition (Klebsiella pneumoniae; 32 ug/mL) was 7.21% and 5.15%, the Inhibition (Candida albicans) was 1.67% and -0.02% and the Inhibition (Cryptococcus neoformans; 32 ug/mL) was -13.22% and -14.09%.
For `CC(C)C[C@H](NC(=O)c1ccc(Cl)cc1Cl)C(N)=O`, the Inhibition (Klebsiella pneumoniae; 32 ug/mL) was 14.05% and -7.39%, the Inhibition (Candida albicans) was 4.49% and 5.39% and the Inhibition (Cryptococcus neoformans; 32 ug/mL) was -13.33% and -10.52%.
In the case of `NC(Cc1ccccc1I)C(=O)O.O=C(O)C(F)(F)F` (centres undefined), the Inhibition (Klebsiella pneumoniae; 32 ug/mL) is reported as 3.96% and 4.88%, the Inhibition (Candida albicans) is reported as 4.55% and 4.79% and the Inhibition (Cryptococcus neoformans; 32 ug/mL) is reported as -7.57% and -7.31%.
In the case of `NC(=O)[C@H](Cc1ccccc1)NC(=O)c1cccnc1`, the Inhibition (Klebsiella pneumoniae; 32 ug/mL) is reported as 15.19% and 20.47%, the Inhibition (Candida albicans) is reported as 6.63% and 4.08% and the Inhibition (Cryptococcus neoformans; 32 ug/mL) is reported as -3.63% and -8.29%.
In the case of `Cc1ccc(C(=O)NC(Cc2cc(F)c(F)cc2F)C(=O)O)cc1` (centres undefined), the Inhibition (Klebsiella pneumoniae; 32 ug/mL) is reported as 7.96% and 13.51%, the Inhibition (Candida albicans) is reported as 4.99% and 4.52% and the Inhibition (Cryptococcus neoformans; 32 ug/mL) is reported as -10.86% and -7.35%.
With `CC(C)[C@H](NC(=O)c1cccc(C(F)(F)F)c1)C(=O)O` the Inhibition (Klebsiella pneumoniae; 32 ug/mL) was -0.42% and 3.74%, the Inhibition (Candida albicans) was 7.7% and 10.5% and the Inhibition (Cryptococcus neoformans; 32 ug/mL) was -6.26% and -6.2%.
With `NC(=O)[C@H](Cc1ccccc1)NC(=O)c1c(F)c(F)c(F)c(F)c1F` the Inhibition (Klebsiella pneumoniae; 32 ug/mL) was 8.47% and 11.14%, the Inhibition (Candida albicans) was 3.95% and 8.52% and the Inhibition (Cryptococcus neoformans; 32 ug/mL) was -9.93% and -7.63%.
`Cc1ccc(C(=O)NC(Cc2ccccc2C#N)C(=O)O)cc1` (centres undefined) was tested, and the Inhibition (Klebsiella pneumoniae; 32 ug/mL) was 10.82% and 9.51% and the Inhibition (Cryptococcus neoformans; 32 ug/mL) was -6.48% and -6.82%.
`NC(Cc1ccccc1F)C(=O)O.O=C(O)C(F)(F)F` (centres undefined) was tested, and the Inhibition (Klebsiella pneumoniae; 32 ug/mL) was -4.61% and -3.52%, the Inhibition (Candida albicans) was 2.11% and 3.25% and the Inhibition (Cryptococcus neoformans; 32 ug/mL) was -7.08% and 0.99%.
`CCCNC(=O)C(Cc1ccc(F)cc1)NC(=O)c1ccccc1` (centres undefined) was tested, and the Inhibition (Klebsiella pneumoniae) was 12.41%, the Inhibition (Candida albicans) was 2.54% and the Inhibition (Cryptococcus neoformans) was -4.63%.
`[C-]#[N+]c1ccc(C(=O)NC(CC)C(=O)NCCC)cc1` (centres undefined) showed an Inhibition (Klebsiella pneumoniae) of 12.56%, an Inhibition (Candida albicans) of -0.99% and an Inhibition (Cryptococcus neoformans) of -4.7%.
Work on `[C-]#[N+]c1ccc(C(=O)NC(CC#C)C(=O)NCCC)cc1` (centres undefined) yielded an Inhibition (Klebsiella pneumoniae) of 15.5%, an Inhibition (Candida albicans) of 4.37% and an Inhibition (Cryptococcus neoformans) of -8.61%.
In the case of `O=C(NC(Cc1ccc(Cl)nc1)C(=O)O)c1ccccc1` (centres undefined), the Inhibition (Klebsiella pneumoniae; 32 ug/mL) is reported as 9.49% and 7.67%, the Inhibition (Candida albicans) is reported as 3.67% and 3.1% and the Inhibition (Cryptococcus neoformans; 32 ug/mL) is reported as -7.31% and -8.02%.

Reference: ChEMBL document CHEMBL4513142, “CO-ADD screening of Indiana University - Purdue University Indianapolis (USA) compounds”
